# B2AR arrestin – qHTS assay of beta-arrestin-biased ligands of beta2-adrenergic receptor. Beta-2 adrenergic receptor (Homo sapiens), P07550. beta-arrestin recruitment to beta2AR, cell-based reporter. Potency, µM (titrated, usually from 46.1 µM), for inactives: top-dose activation, most hits filed as activators. 330,000 compounds, 0.02% hits;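 further: potency means the concentration at half of the fitted maximal effect; 0% = DMSO controls and full agonism = EC100 isoproterenol or metaproterenol; nearly all actives have a fitted effect of over 65% in size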
# Gal4-VP16 FLuc – VP16 counterscreen qHTS for inhibitors of ROR gamma transcriptional activity; Drosophila S2 Gal4-VP16 UAS-luciferase, luminescence, 20 h; Potency, µM (doses to about 53.6 µM), inactives show top-dose activity, negative = inhibition, hits mostly inhibitors; 310,000 compounds, 3.5% hits; AID 2546, 2010;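 further: Gal4-VP16 expression switched on by copper sulfate through the metallothionein promoter; potency means the concentration at half of the fitted maximal effect; nearly all actives have a fitted effect of over 50% in size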
# ELG1 repair inh – qHTS screen for small molecules that inhibit ELG1-dependent DNA repair in human embryonic kidney (HEK293T) cells expressing luciferase-tagged ELG1; HEK293T ELG1-luciferase reporter, luminescence, 16 h; DNA damage induced by 5-fluorouridine; Potency, µM (top dose mostly 46.1 µM), for inactives: top-dose activity change, negative = inhibition, hits mostly inhibitors; 330,000 compounds, 2.3% hits; AID 504467, 2011; further: potency means the concentration at half of the fitted maximal effect; nearly all actives have a fitted effect of over 55% in size
#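 DMSO vehicle served as the neutral condition. Each well held 2,000 cells given 5-fluorouridine plus compound; after 16 hr at 37 °C/5% CO2, ONE-Glo was added and luciferase measured 30 min later.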
# TSHR antag – Antagonists of the Thyroid Stimulating Hormone Receptor: HTS campaign | Thyrotropin receptor (Homo sapiens), P16473 | TSHR-expressing cells, TSH-stimulated cAMP HTRF, 2 h; stronger effect = lower value | activity change, negative = inhibition, % at 11.5 µM | 330,000 compounds, 0.2% hits | AID 504810, 2011;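 active means activity change below a set negative limit, meaning inhibition stronger than a set level, cut at about -70% in these data; inconclusive means activity change between two set negative limits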
# Target sequence (P16473 whole entry, looked up): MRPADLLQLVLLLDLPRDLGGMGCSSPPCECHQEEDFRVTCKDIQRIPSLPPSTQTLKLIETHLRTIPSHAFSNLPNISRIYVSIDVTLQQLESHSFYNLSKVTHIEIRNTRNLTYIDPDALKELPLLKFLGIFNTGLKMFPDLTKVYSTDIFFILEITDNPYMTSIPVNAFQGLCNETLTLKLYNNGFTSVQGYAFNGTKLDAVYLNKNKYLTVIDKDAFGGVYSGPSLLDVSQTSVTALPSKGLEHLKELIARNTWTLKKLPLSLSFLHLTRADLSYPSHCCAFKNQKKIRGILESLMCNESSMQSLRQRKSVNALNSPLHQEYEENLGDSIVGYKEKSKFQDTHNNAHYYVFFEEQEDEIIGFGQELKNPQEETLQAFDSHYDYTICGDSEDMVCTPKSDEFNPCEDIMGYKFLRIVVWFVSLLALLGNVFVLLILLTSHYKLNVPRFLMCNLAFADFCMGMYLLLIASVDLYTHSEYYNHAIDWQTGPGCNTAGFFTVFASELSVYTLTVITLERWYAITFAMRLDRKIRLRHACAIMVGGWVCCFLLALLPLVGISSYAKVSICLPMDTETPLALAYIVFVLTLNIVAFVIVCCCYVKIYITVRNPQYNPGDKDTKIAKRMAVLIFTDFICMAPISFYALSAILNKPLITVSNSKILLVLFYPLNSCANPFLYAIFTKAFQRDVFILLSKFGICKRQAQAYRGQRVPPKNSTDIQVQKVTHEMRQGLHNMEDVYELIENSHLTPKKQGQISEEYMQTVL
#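 Read-out is FRET at 665 nm (cryptate excitation 337 nm) from a cryptate-tagged anti-cAMP antibody, competed by cell cAMP against cAMP-d2. Compounds are tested on freshly harvested TSHR cells challenged with 4nM TSH (EC80) for 2 hours at 37 deg C.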
# RORgamma inh – qHTS for inhibitors of ROR gamma transcriptional activity | Nuclear receptor ROR-gamma (Mus musculus), P51450 | Drosophila S2 Gal4-RORgamma UAS-luciferase reporter, 20 h | Potency, µM (titrated, usually from 53.6 µM), for inactives: at the top dose activity change, negative = inhibition, actives largely listed as inhibitors | 310,000 compounds, 5.4% hits | AID 2551, 2010; further: potency means the concentration at half of the fitted maximal effect; nearly all actives have a fitted effect of over 60% in size
#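 ROR gamma transcriptional activity was tracked as Gal4-UAS luciferase output in stably transfected Drosophila Schneider cells, with compound added 1 hr before 700 uM copper sulfate induction and a 20 hr ambient-temperature incubation.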
# An asterisk follows results filed as active; ? = inconclusive; / = no result given; [ ] = dose if it differs, or a comment. This is a sample that favours compounds with a hit; in the whole collection about 7.5% have one here. Unless noted, the call rests on the fitted dose curve; in most records, active means well fitted curve in the direction sought with a large enough effect; inconclusive means small, poorly fitted or top-dose-only effect, or another doubt; inactive means no such curve, though single readings can be large; an effect the other way counts as inactive or inconclusive. Unless noted, on the % scale 0 is the no-effect control and ±100 the full control effect.
SMILES,B2AR arrestin,Gal4-VP16 FLuc,ELG1 repair inh,TSHR antag,RORgamma inh
COc1ccc(-c2cc(C(F)F)n3ncc(C(=O)NCCCN4CCCC4=O)c3n2)cc1,-2.3%,-4.4%,6.51µM*,-7.1,23.1%
N#CCOC(=O)[C@H](Cc1ccccc1)N1C(=O)c2ccccc2C1=O,-0.3%,-2.2%,-2.5%,-6.7,8.2%
COc1ccc(-n2c(-c3ccc(Cl)cc3)c[n+]3c2CCCCC3)cc1,-0.1%,-11.3%,5.8µM*,-3.8,30.9%
CC1(C)CC2CC(C)(CN2/C=N/c2sc3c(c2C#N)CC(C)(C)NC3(C)C)C1 (centres undefined),2.8%,-6.4%,23.1µM*,-8.6,-34.0%
Cc1cc(C)cc(OCC(=O)Nc2cccc(-c3nnc(-c4ccco4)o3)c2)c1,0.2%,14.7%[0.365 µM],20.6µM*,-3.6,-15.5%
CCOC(=O)CCN1C(=O)[C@H]2[C@H]3[C@H](O)[C@H](O)C/C(=N/OC[C@@H](O)COCc4ccco4)[C@@H]3CC[C@@H]2C1=O,/,-2.4%[10 µM],/,/,0.9%[10 µM]
CC1CCCC(C)N1C(=O)COC(=O)c1n[nH]c(=O)c2ccccc12 (centres undefined),-0.9%,/,6.2%,-4.2,/
Cc1ccccc1OC(=O)c1cccc(S(=O)(=O)N2CCN(C)CC2)c1,-0.1%,/,-0.4%,-2.6,/
O=C(NC(=S)Nc1ccc(Br)cc1)C1CCC1,3.7%,7.94µM*,?,-6.7,6.31µM*
Cc1ccc(C)c(N2CCN(CC(=O)Nc3ccc([N+](=O)[O-])cc3C(=O)Nc3ccccc3F)CC2)c1,0.5%,-0.6%,?,-1.1,26.5%
CC1CN(S(=O)(=O)c2cccc(C(=O)NCCC3=CCCCC3)c2)CC(C)O1 (centres undefined),-0.2%,/,-8.3%,-1.4,/
Cc1ccn2cc(-c3cc4ccccc4oc3=O)nc2c1,0.3%,?,?,-5.6,2.51µM*
O=C(COC(=O)c1cc([N+](=O)[O-])ccc1N1CCOCC1)c1ccc(OC(F)F)cc1OC(F)F,0.5%,/,20.6µM*,0.0,/
O=C1/C(=C\c2cc(Br)cc(Br)c2O)SC(=S)N1Cc1ccccc1,-0.1%,?,23.1µM*,0.1,12.6µM*
CC(C)CCn1c(=O)c2ccccc2n2c(=S)[nH]nc12,0.3%,12.6µM*,-1.4%,-3.2,3.98µM*
CCC(C)Nc1nc(CN2CCOCC2)nc2sc3c(c12)CCC3 (centres undefined),0.1%,?,?,3.3,11.2µM*
COc1ccccc1-c1noc(-c2ccccc2C(=O)NCc2ccco2)n1,0.1%,0.6%[10 µM],?,4.7,31.4%
NC(=S)NNC(=O)c1cccc(Cl)c1,-1.0%,-17.3%,1.8%,-1.9,40.4%
CC(=C/c1ccccc1)/C=N/NC(=O)c1ccccn1,0.3%,10µM*,?,0.5,8.91µM*
COc1ccccc1NC(=O)c1nc[nH]c1C(=O)Nc1ccccc1OC,-0.5%,?,-5.4%,-10.5,2µM*
COc1ccc(-c2nn(-c3ccccc3)cc2C(=O)NC(=S)Nc2cc(Cl)ccc2Cl)cc1,0.1%,-4.2%,?,19.2,0.0%
CCCC[C@@H]1CNC(=O)C(=O)N1CCc1cc(C(F)(F)F)cc(C(F)(F)F)c1,-0.3%,-3.6%,-0.2%,-11.3,0.9%
NNc1nc(NCc2ccccc2)nc(N2CCOCC2)n1,-0.3%,?,?,31.1,?
CCCCNC(=S)N1CCN(C(c2ccccc2)c2ccccc2)CC1,0.0%,?,20.6µM*,5.6,3.16µM*
COc1cc(-c2cc(C(=O)Nc3ccncc3)c3ccccc3n2)cc(OC)c1OC,2.3%,/,6.51µM*,-19.8,/
CC(=O)c1ccc(NC(=O)c2ccc3c(=O)n4c(nc3c2)CCCCC4)cc1,-1.6%,5.0%,?,-10.0,16.4%
CCOC(=O)C(Sc1cc(-c2ccccc2)nc2ncnn12)C(C)=O (centres undefined),?,2.82µM*,0.6%,-0.4,0.631µM*
C/C=C/c1ccc(OCC(=O)Nc2cc(OC)c(OC)c(OC)c2)c(OC)c1,0.2%,-20.6%,14.6µM*,-10.9,41.4%
CCC(C)(C)c1ccc(CC(C)CN2C[C@@H](C)O[C@@H](C)C2)cc1 (some centres undefined),/,?,/,/,0.7%

# Screening data from PubChem.
